The values below come from the supplement of paper PMC6555819.

The assay has as its system VDR homodimer (NR concentration 270 nM). The experiment in a line: PBM binding z-score (relative to random genomic background probes); higher = stronger binding; sequences stand for … in GC…GCGATTGACAGCGTAGAATGAAGG
The method, boiled down: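 Custom Agilent 4×180K protein-binding microarrays carried double-stranded probes. Their 34-nt variable regions held direct-repeat seeds, single-nucleotide variants, half-site ablations and random human genomic background sequences. Arrays were incubated 1 h with ligand-free nuclear receptor dimers in PBS pH 7.4, 2% milk, 0.02% Triton X-100, 1 mM DTT, 0.2 mg/mL BSA and 0.4 mg/ml salmon testes DNA. Antibodies against each partner (one per run) detected binding, and scanned fluorescence was regression-normalized. Binding z-scores use random background probes as reference.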
In the case of CGAACTAGATCACCAGGACAGTGAAGAGGTTGGA, the PBM binding z-score was -0.172.
As for CCGAGTAGGTTACGAGGGGACATTCAGTGCGAAT, the PBM binding z-score came to 1.46.
The same measure for CTGAGTAGGTTACGAGGGGGCATTCAGTGCGAAT: 3.31; for ATATGTAGGTTAGGGTGATTCAGAAAGTAGGGAA: 0.713.
The same measure for CCTAGTGGGCCAAAGGTCATTGATTCCAATGCTC: 3.23.
CTATGTAGGTTAAGGGGGTCATCCAGTTTGAAAG displayed a PBM binding z-score of 4.9.
Consider CTCCAAAGGTCGGTTGAGGTGAGTATACGGATAA, for which the PBM binding z-score was 0.508.
The same measure for TCGAGTAGGTTACGGGGGCATTCATGGATGAAGA: 3.57.
As to CACACTAGGTCAAAGGTCAAAGTCGAGCCAACCA, the PBM binding z-score amounted to 4.12.
Then CCGAGTAGGTTACGAGGGGGCATTCTGTGCGAAT, with 2.56; and CCTAGTGGGTCAGGAGGTCACACACCGGATATGA, with 2.09; and CCTAGCAGGCCACGGTCACTCAAGCATTTCGCTT, with -0.0513.
Then ATCTCTAGGTCAAAGTTCAGTGAATCCCGAGGAT, with 3.19.
The same measure for ACTCGGAGGACAAAGGTGAGAGCTACGCCAGTGA: 0.0446.
Regarding ATATGAAGGTTATCGGGTCATTCAGTTTGCGCAT, the PBM binding z-score came to 4.06.
Then GGAACGGGGGCATTCGAGTTGATAGCATGGCGAT, with 4.57; and CCTAGTTGGTCAGGAGGTCACATACCGGATATGA, with 2.4.
